Screen size: about 340,000 compounds; about 2,100 (0.62%) were called active.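 The calls were made as follows: active = first-screen hits whose inhibition reached a set limit at any dose in the follow-up dose series; inconclusive = inhibition above the set first-screen limit but never retested; inactive = the rest.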 A selection follows. Potency and affinity values are given separately.
biological target: Rac GTPase-activating protein 1 (Homo sapiens) (UniProt Q9H0H5); assay: blockers of MgcRacGAP-driven Rac1 GTP hydrolysis – biochemical, ADP Hunter fluorescence, primary and confirmatory, confirmation (AID 624330); settings: MgcRacGAP-stimulated Rac1 GTP hydrolysis, at 30 µM, active compounds read high, GST-tagged Rac1 F28L mutant substrate;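 also: fluorescence reports GDP produced by GAP-driven GTP hydrolysis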
Sequence (Q9H0H5 whole entry, looked up): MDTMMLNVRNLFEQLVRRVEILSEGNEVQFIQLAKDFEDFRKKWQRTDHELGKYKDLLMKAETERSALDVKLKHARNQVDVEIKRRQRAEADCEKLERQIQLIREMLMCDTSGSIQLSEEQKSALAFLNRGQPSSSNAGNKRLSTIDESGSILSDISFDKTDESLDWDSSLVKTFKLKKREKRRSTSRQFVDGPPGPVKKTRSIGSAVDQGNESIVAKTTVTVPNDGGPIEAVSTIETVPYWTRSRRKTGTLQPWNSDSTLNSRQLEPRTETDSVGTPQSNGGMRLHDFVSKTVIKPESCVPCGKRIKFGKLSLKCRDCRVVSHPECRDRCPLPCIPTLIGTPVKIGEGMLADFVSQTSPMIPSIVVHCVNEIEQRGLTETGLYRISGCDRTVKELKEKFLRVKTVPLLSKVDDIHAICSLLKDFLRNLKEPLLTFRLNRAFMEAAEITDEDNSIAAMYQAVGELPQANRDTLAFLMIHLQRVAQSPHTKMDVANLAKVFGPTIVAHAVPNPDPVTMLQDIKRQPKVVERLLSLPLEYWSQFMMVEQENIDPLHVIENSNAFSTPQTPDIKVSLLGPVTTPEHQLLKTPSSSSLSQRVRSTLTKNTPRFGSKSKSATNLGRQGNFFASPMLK

inhibition, inactive:
O=C(NCCN1C(=O)S/C(=C\c2ccccc2F)C1=O)C1CCCN1C(=O)c1cccs1 (configuration not stated) -14.1%, Cc1ccccc1OCC(=O)N/N=C/c1cn(Cc2ccccc2)c2ccccc12 3.64%, Cc1ccc2nc(-c3ccc(N4C(=N)SC5CS(=O)(=O)CC54)cc3)sc2c1 (configuration not stated) 9.19%, CCOc1ccc(C(=O)N2CCC(C(=O)c3ccc4c(c3)OCCO4)CC2)cc1 -2.21%, COc1ccc(/C=C2\CCCC(C(=O)C(F)(F)F)=C2O)cc1 4.33%, Cc1ccc(S(=O)(=O)Nc2ccc(S(=O)(=O)N3CCOCC3)cc2)cc1 0.84%, CC1CCc2sc(C(=O)NCCCn3ccnc3)cc2C1 (configuration not stated) 5.91%, O=C(c1cc2c(=O)n3ccccc3nc2s1)N1CCN(Cc2ccccc2)CC1 4.57%, Cc1c(N(C)C)c(=O)n(-c2ccccc2)n1C 3.4%, Cc1c(-n2c(=S)[nH]c3ccccc3c2=O)c(=O)n(-c2ccccc2)n1C 4.22%, CCC(C)C1=CC(=Nc2c(C)n(C)n(-c3ccccc3)c2=O)C=C(C(C)CC)C1=O (configuration not stated) 9.72%, Cc1c(C(c2ccc(N(C)C)cc2)c2c(C)n(C)n(-c3ccccc3)c2=O)c(=O)n(-c2ccccc2)n1C -5.89%, Cc1c(N=Cc2nc3ccccc3[nH]2)c(=O)n(-c2ccccc2)n1C 17.9%, CC1=CC(=Nc2c(C)n(C)n(-c3ccccc3)c2=O)C=C(C)C1=O -4.18%, O=NNc1nc2ccccc2n1Cc1ccccc1 7.61%, CCOC(=O)C(NC(=O)Nc1ccc(F)cc1F)(Oc1ccc(F)cc1)C(F)(F)F (configuration not stated) 7.05%, Cc1cc(NS(C)(=O)=O)c(=O)n(Cc2c(F)cccc2Cl)c1 -0.27%, C=CCSc1nc2sc(C)c(C)c2c(=O)n1N 2.09%, CCc1cc(Cn2nc(-c3ccccc3)cc2C(=O)NCC2CC2)on1 12%, COc1cc2c(cc1OC)C(c1cccs1)N(C(=O)c1cccc(S(=O)(=O)N(C)C)c1)CC2 (configuration not stated) 5.21%, CCOc1ccc(S(=O)(=O)N2CCN(C(=O)CCOc3ccccc3C)CC2)cc1 3.82%, CCOc1ccc(NC(=O)COc2cccc3c2CCN(Cc2cccnc2)C3=O)cc1 0.41%, O=C1CC2(CCN(C(=O)c3cccc(Br)c3)CC2)Oc2ccccc21 3.6%, COc1cc2[nH]c(=S)nc(NCCC(C)C)c2cc1OC 20.9%, COc1ccc(C(=O)Nc2nc3cc(OC)c(OC)cc3c(=O)[nH]2)cc1 14.9%, COc1cc2nc(Nc3ccc(F)cc3)nc(N)c2cc1OC 6.17%, COc1ccc(CCNc2nc(=S)[nH]c3cc(OC)c(OC)cc23)cc1OC 39.9%, CSc1nc2c([nH]1)c(=S)n(C)c(=O)n2C 8.34%, COC(=O)C(CC(C)C)NC(=O)CNC(=O)c1ccccc1C (configuration not stated) 7.16%, COc1ccccc1N1CCN(C(=O)c2cccc(N3C(=O)C4C5C=CC(C5)C4C3=O)c2)CC1 (configuration not stated) 9.14%, COc1ccc(C2C(=O)NN=C2C)cc1 (configuration not stated) 22.1%, CC1=NNC(=O)C1Oc1ccccc1 (configuration not stated) 10.8%, Cn1c(N)c(C(=O)COC(=O)/C=C/c2ccccc2)c(=O)n(C)c1=O 1.47%, CCOc1ccccc1N1CCN(CC(=O)Nc2ncc(C)s2)CC1 5.5%, Cc1cnc(NC(=O)CN2CCN(c3ccccn3)CC2)s1 2.02%, c1ccc(COc2ncnc3c2ncn3CCCNCC2CCCO2)cc1 (configuration not stated) 7.05%, COc1ccccc1OCCCCN1CCCCC1 3.62%, Brc1ccccc1OCCCN1CCOCC1 14.8%, COc1ccccc1OCCCCCCN1CCN(C)CC1 -3.02%, Brc1ccccc1OCCN1CCOCC1 17.5%, COc1cc(C)ccc1OCCOCCOc1c(C)cc(C)cc1Br 3.98%, CCn1c(COc2ccc(=O)n(-c3ccccc3)n2)nnc1SCc1ccccc1C -2.27%, O=C(c1noc2c1CCCCC2)N1CCOCC1 1.03%, CC(C)CC(OC(=O)c1nsc(Cl)c1Cl)C(=O)NCC1CCCO1 (configuration not stated) 5.99%, Cc1ccc(S(=O)(=O)N2CCN(c3c([N+](=O)[O-])cc(C(F)(F)F)cc3[N+](=O)[O-])CC2)cc1 6.82%, O=C(Nc1ccc2c(c1)OCO2)C1CCCCC1 6.05%, O=C(NC1CCCCCCC1)c1ccc2c(c1)OCO2 4.04%, CC(C)COC(=O)Cc1c(O)c2ccccc2[nH]c1=O 1.69%, CCOC(=O)C1CCN(C(=O)c2cccc(Cl)c2)CC1 6.23%, O=C(c1cccnc1)N1CCN(C(=O)c2cccc(Cl)c2)CC1 -2.27%, CN1CCCN(C(=O)c2cccc(Cl)c2)CC1 3.23%, CC(C)CC(CO)N1CCN(C(=O)c2cccc(Cl)c2)CCC1=O (configuration not stated) 2.07%, COc1ccc(N2C(=O)CC(N3CCN(c4ccc(S(C)(=O)=O)cc4)CC3)C2=O)cc1 (configuration not stated) -1.2%, CN(C)c1ccc(P(=O)(OCc2ccccc2)C(O)c2ccccc2F)cc1 (configuration not stated) 0.52%, O=C(Nc1ccc(F)cc1)Nc1nnc(COc2ccccc2F)s1 10.4%, CCOc1cc(S(=O)(=O)NCc2cccs2)ccc1Cl 8.13%, CC(=O)NC1=NC(=O)CS1 2.93%, CN(C1=NC(=O)CS1)c1ccc(O)cc1 9.21%, COc1ccc(S(=O)(=O)N2CCC(N3CCCC3)CC2)cc1 21%, Cc1ccc2oc(=O)n(CCOc3ccccc3C)c2c1 0.34%, N=C1S/C(=C\c2ccc(-c3ccccc3C(=O)O)o2)C(=O)N1c1ccc2c(c1)OCO2 19.7%, Cc1c(C(=O)O)cccc1-c1ccc(/C=C2/NC(=O)N(c3ccccc3)C2=O)o1 -7.26%, O=C(O)c1ccccc1-c1ccc(/C=C2\SC(=O)N(c3ccccc3)C2=O)o1 6.66%, O=C(O)c1ccccc1SC1CC(=O)N(c2ccc3c(c2)OCO3)C1=O (configuration not stated) -5.78%, COC(=O)c1ccc(Sc2ccccc2NS(=O)(=O)c2ccc(OC)cc2)nc1 7.44%, CC1(c2nnc(-c3cccc(Cl)c3)o2)CC(c2ccccc2F)=NO1 (configuration not stated) 5.14%, CCn1nc(C)c(/C=N/NC(=O)c2ccoc2C)c1C 1.28%, O=C1CC(/C=C/c2ccccn2)=Nc2ccccc2N1 -8.85%, CC(C)n1cc(/C=N/Nc2ccc(C(=O)O)cc2)c2ccccc21 24.1%, COc1ccc2ccccc2c1/C=N/Nc1ccc(Cl)c(C(=O)O)c1 17.1%, O=C(O)c1cc(N/N=C/c2cccc3ccccc23)ccc1Cl 11.3%, O=C(O)c1cc(N/N=C/c2ccc(-c3ccccc3)cc2)ccc1Cl 5.89%, CC(C)CC1NC(=O)c2cc3ccccc3cc2-n2c1nc1ccc(Cl)cc1c2=O (configuration not stated) 6.29%, COCCCNC(=S)NC1CC2CCCC(C1)N2Cc1ccco1 (configuration not stated) 13.1%, O=C(Nc1ccc(N2CCCC2)c(S(=O)(=O)Nc2cccc(C(F)(F)F)c2)c1)c1cccs1 7.15%, COc1ccccc1NS(=O)(=O)c1cc(N)ccc1N1CCOCC1 16.4%, COc1ccccc1NS(=O)(=O)c1cc(N)ccc1N1CCCCC1 5.74%, Nc1ccc(N2CCCCC2)c(S(=O)(=O)Nc2ccc(Cl)cc2)c1 3.13%, O=C(NNC(=O)c1cc2ccccc2cc1O)c1cccs1 3.14%, Cc1cccc(N2CCN(C(=O)C3CCC(=O)N(Cc4ccccc4F)C3)CC2)c1C (configuration not stated) -9.79%, CCn1cc(/C=C(\NC(=O)c2ccccc2)C(=O)N2CCOCC2)c2ccccc21 9.74%, Nc1no[n+]([O-])c1-c1ccccc1 7.71%, CCCC(=O)Nc1cc(-c2nc3ncccc3o2)ccc1Cl 6.17%, Cc1ccc(-c2nn(CCC(=O)O)cc2/C=C\C(=O)c2ccc(Br)cc2)cc1 -9.64%, O=C(O)CCn1cc(/C=C2\NC(=S)N(c3ccccc3)C2=O)c(-c2ccc(Br)cc2)n1 0.36%, O=C(O)CCn1cc(/C=C2/NC(=S)N(c3ccccc3)C2=O)c(-c2ccccc2)n1 7.18%, O=C(O)CCn1cc(C(=O)O)c(-c2ccccc2)n1 9.41%, NC(=S)N/N=C/c1cn(CCC(=O)O)nc1-c1cccc(Br)c1 12.2%, O=Cc1cn(CCC(=O)O)nc1-c1cccc(Br)c1 -0.73%, Cc1ccc(C2=NN3C(=O)c4ccccc4C3C2)cc1 (configuration not stated) -20.3%, COCCC(=O)N1CCCC(C(=O)c2ccccc2SC)C1 (configuration not stated) 1.95%, COc1ccc(-n2nnnc2SCC(=O)Nc2cccc(O)c2)cc1 8.11%, CCOC(=O)C1(Cc2cccc(OC)c2)CCN(Cc2cccc3cnccc23)CC1 -0.92%, O=C(C=Cc1ccco1)N1CCOCC1 8.8%, CN(C)c1ccc(C=C2C=C(c3ccccc3)OC2=O)cc1 -3.66%, Cc1ccc(C=C2C=C(c3ccccc3)OC2=O)cc1 11.5%, NC(=S)Cc1ccccc1Cl 8.51%
